36 compounds from PubChem BioAssay (NCATS) can be followed below.

Results filed as inconclusive are left out. Entries that show only a call come without a potency. The source made the active and inactive calls. Calls come from the whole dose curve; as a rule, active = well fitted curve in the direction sought with a large enough effect; inconclusive = small, poorly fitted or top-dose-only effect, or another doubt; inactive = no such curve, though single readings can be large; an effect the other way counts as inactive or inconclusive.

Experiment [1] has as its target Tyrosine-protein kinase Yes (Homo sapiens) (UniProt P07947). As to the kind of experiment: qHTS for small molecule inhibitors of Yes1 kinase: Primary Screen (AID 686947). Note: nearly all actives have a fitted effect of over 60% in size. Note: potency is the fitted concentration of half-maximal effect. The conditions noted are these: Yes1 kinase biochemical qHTS inhibition; series mostly up to 76.9 µM. The method, boiled down:
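ADP-Glo luminescence readout; final 4 nM Yes1, 0.1 mM ATP, 0.3 mg/mL poly(E4Y), Tris pH 7.5, MgCl2, DTT, Brij-35. 20 min compound preincubation, 60 min reaction at RT. Normalized to DMSO wells with and without enzyme.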
For orientation: qHTS replaces the single test concentration by a dilution series.

A short description of experiment [2]: qHTS for small molecule inhibitors of Yes1 kinase: Counter Assay (AID 686950).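 Note: no kinase present so only ADP-Glo detection of a fixed ADP amount is tested; luminescence from ADP-Glo reporting ADP in a fixed ATP and ADP mixture.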 The conditions noted are these: series mostly up to 76.9 µM. The method, boiled down: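 Luminescence read-out from ADP-Glo quantifies a fixed ADP amount (0.02 mM ADP with 0.08 mM ATP) after 60 min at room temperature; signal is normalized between DMSO wells with ATP/ADP and with 0.1 mM ATP alone.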

Chain of Tyrosine-protein kinase Yes (Homo sapiens) (P07947 whole entry, looked up): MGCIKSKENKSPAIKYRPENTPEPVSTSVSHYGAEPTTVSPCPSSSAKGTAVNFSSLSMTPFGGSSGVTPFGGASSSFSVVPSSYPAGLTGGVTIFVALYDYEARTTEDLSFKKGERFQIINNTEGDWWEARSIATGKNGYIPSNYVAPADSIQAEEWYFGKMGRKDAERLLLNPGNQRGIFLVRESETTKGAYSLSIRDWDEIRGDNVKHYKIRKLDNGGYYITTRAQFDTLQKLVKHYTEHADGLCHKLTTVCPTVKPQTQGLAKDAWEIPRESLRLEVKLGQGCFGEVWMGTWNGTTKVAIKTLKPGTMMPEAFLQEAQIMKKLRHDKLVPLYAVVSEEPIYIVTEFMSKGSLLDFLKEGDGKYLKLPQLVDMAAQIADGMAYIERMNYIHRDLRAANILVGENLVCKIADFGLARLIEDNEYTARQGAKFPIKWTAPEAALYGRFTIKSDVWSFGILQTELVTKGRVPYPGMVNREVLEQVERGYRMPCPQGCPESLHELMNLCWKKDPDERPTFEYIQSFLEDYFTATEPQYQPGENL

As to `O=C(O)c1ccc2c(c1)nc(Nc1cccc(Cl)c1)c1ccncc12`, the Potency in experiment [1] is 487 nM (active). In experiment [2], the compound was called inactive.

On to `CC(=O)Nc1sc2c(c1-c1nc3ccccc3s1)CNC2`, for which, in experiment [1], the Potency result is “inactive”. In experiment [2], the call was inactive.

As to `C=C1C(=CC=C2CCCC3(C)[C@@H]([C@H](C)C=CC=CC(O)(CC)CC)CC[C@@H]23)C[C@@H](O)C[C@@H]1O` (some centres not stated), the Potency result in experiment [1] is “inactive”. Also, the call in experiment [2] was inactive.

`Nc1ccc(C(=O)c2cc3c(ccc4ccccc43)[nH]2)cc1`: in experiment [1], the Potency is 30700 nM (active). For the same compound, in experiment [2], the result was inactive.

With `COc1cccc2nc(-c3cccs3)nc(NN3C(=O)C=C(C)C3=O)c12`, the Potency entry in experiment [1] was “inactive”. The outcome in experiment [2] was inactive.

In the case of `CCN1CCN(CC(=O)Nc2ccc(-c3cccc4c(=O)cc(N5CCOCC5)oc34)c3sc4ccccc4c23)CC1`, the Potency entry in experiment [1] is “inactive”. The call in experiment [2] was inactive.

`CC(C)(C)OC(=O)Nc1ccc(-c2cc(C(=O)NCCCCCCC(=O)NO)no2)cc1`: the Potency result in experiment [1] was “inactive”. In experiment [2], the outcome was inactive.

In the case of `C[C@@H]1CN(CC(=O)Nc2ccc3c(c2)Cc2cccc(-c4cc(=O)cc(N5CCOCC5)o4)c2S3)C[C@H](C)O1`, the Potency entry in experiment [1] was “inactive”. Moreover, in experiment [2], the compound was classed as inactive.

With `Cc1cc(Nc2cc(NC(=O)c3c(Cl)cccc3Cl)ccn2)nc(N)n1`, in experiment [1], the Potency was 194 nM (active). The result in experiment [2] was inactive.

For `C1Cc2[nH]nc(-c3nn[nH]n3)c2C1`, in experiment [1], the Potency result was “inactive”. The result in experiment [2] was inactive.

On to `CC(=O)SC[C@@H](C)C(=O)N1CCC[C@H]1C(=O)N[C@@H](Cc1ccccc1)C(=O)O`, for which the Potency entry in experiment [1] is “inactive”. Besides, the compound was classed as inactive in experiment [2].

Regarding `CC1(C)OC2=C(C(=O)c3ccccc3C2=O)[C@H](NCc2ccccc2)[C@H]1O`, the Potency result in experiment [1] is “inactive”. The outcome in experiment [2] was inactive.

Regarding `Nc1nc(-c2nn(Cc3ccccc3F)c3ncccc23)nc(N)c1N1CCOCC1`, the Potency entry in experiment [1] is “inactive”. The compound was classed as inactive in experiment [2].

As for `CC1(O)CC(c2nc(-c3ccc4ccc(-c5ccccc5)nc4c3)c3c(N)nccn23)C1` (configuration not stated), in experiment [1], the Potency was 1730 nM (active). Moreover, the call in experiment [2] was inactive.

On to `Cc1ccc(C(=O)Nc2cccc(C(F)(F)F)c2)cc1-c1ccc2nc(NCCN3CCOCC3)ncc2c1`, for which the Potency in experiment [1] was 7.7 nM (active). Also, the compound was called inactive in experiment [2].

For the compound `CN(c1ncccc1CNc1nc(Nc2ccc3c(c2)CC(=O)N3)ncc1C(F)(F)F)S(C)(=O)=O`, the Potency in experiment [1] is 194 nM (active). Moreover, in experiment [2], the compound was classed as inactive.

As for `C#Cc1cccc(Nc2ncnc3cc(OC)c(OCCCCCCC(=O)NO)cc23)c1`, the Potency in experiment [1] is 1730 nM (active). Moreover, in experiment [2], the outcome was inactive.

As to `Nc1nccc(Oc2ccc(NC(=O)c3c[nH]cc(-c4ccc(F)cc4)c3=O)cc2F)c1Cl`, the Potency in experiment [1] is 48700 nM (active). The compound was classed as inactive in experiment [2].

With `CC(C)[C@H](C(=O)Nc1ccc(C(=O)NO)cc1)c1ccccc1`, the Potency entry in experiment [1] was “inactive”. Further, the compound was called inactive in experiment [2].

On to `CN1CCN(c2cc(C(=O)Nc3ccc4c(c3)-c3c(c(C(N)=O)nn3-c3ccc(F)cc3)CC4)c(Cl)cn2)CC1`, for which the Potency result in experiment [1] was “inactive”. Also, the result in experiment [2] was inactive.

With `O=C(O)c1ccc2cc(-c3ccc(O)c(C45CC6CC(CC(C6)C4)C5)c3)ccc2c1`, in experiment [1], the Potency result was “inactive”. Besides, the compound was classed as inactive in experiment [2].

Turning to `O=c1[nH]nc(Sc2ncc([N+](=O)[O-])s2)n1-c1ccc2c(c1)OCCO2`, the Potency entry in experiment [1] is “inactive”. Further, the result in experiment [2] was inactive.

On to `NC(=O)c1c(OCc2c(F)cc(Br)cc2F)nsc1NC(=O)NCCCCN1CCCC1`, for which the Potency in experiment [1] was 1.9 nM (active). Moreover, in experiment [2], the compound was called inactive.

Take `O=C(NC1CCNCC1)c1[nH]ncc1NC(=O)c1c(Cl)cccc1Cl`: in experiment [1], the Potency result is “inactive”. Also, in experiment [2], the result was inactive.

In the case of `O=C(O)[C@H](Cc1c[nH]c2ccccc12)N1C(=O)c2ccccc2C1=O`, the Potency result in experiment [1] is “inactive”. Moreover, the compound was classed as inactive in experiment [2].

`O=C(C=Cc1cccc(S(=O)(=O)Nc2ccccc2)c1)NO`: the Potency in experiment [1] is 1.7 nM (active). Also, the compound was classed as inactive in experiment [2].

In the case of `Cc1cccc(C=NNc2cc(N3CCOCC3)nc(OCCc3ccccn3)n2)c1`, the Potency entry in experiment [1] is “inactive”. Also, the call in experiment [2] was inactive.

Turning to `Cn1c(=O)n(-c2ccc(C(C)(C)C#N)cc2)c2c3cc(-c4cnc5ccccc5c4)ccc3ncc21`, the Potency result in experiment [1] was “inactive”. The outcome in experiment [2] was inactive.

Turning to `O=C(C=Cc1c(C(=O)O)[nH]c2cc(Cl)cc(Cl)c12)Nc1ccccc1`, the Potency entry in experiment [1] was “inactive”. For the same compound, in experiment [2], the call was inactive.

Turning to `Clc1ccc2ncc(-c3cccc(NC4CNC4)n3)n2c1`, the Potency in experiment [1] is 274 nM (active). Besides, the outcome in experiment [2] was inactive.

Regarding `Nc1cc(C(F)(F)F)c(-c2cc(N3CCOCC3)nc(N3CCOCC3)n2)cn1`, the Potency entry in experiment [1] was “inactive”. Besides, the result in experiment [2] was inactive.

`CC(C)(C)c1cc(C(C)(C)C)c(NC(=O)c2c[nH]c3ccccc3c2=O)cc1O`: the Potency result in experiment [1] is “inactive”. Besides, the compound was called inactive in experiment [2].

For the compound `CCCCN1CCC(CNC(=O)c2c3n(c4ccccc24)CCCO3)CC1`, in experiment [1], the Potency result was “inactive”. For the same compound, the compound was called inactive in experiment [2].

In the case of `Cc1cn2c(-c3cn[nH]c3)cnc2c(Nc2ccc(C(=O)N3CCNCC3)cc2F)n1`, the Potency in experiment [1] was 21800 nM (active). In experiment [2], the call was inactive.

Consider `COc1cc2c(Oc3ccc(-c4cnc(Nc5ccc(F)cc5)n(C)c4=O)cc3F)ccnc2cc1OCCCN1CCOCC1`, for which the Potency in experiment [1] was 137 nM (active). In experiment [2], the compound was classed as inactive.

In the case of `CC(=O)OCC(=O)[C@@]1(O)[C@H](C)C[C@H]2[C@@H]3C=C(C)C4=Cc5c(cnn5-c5ccccc5)C[C@]4(C)[C@@H]3[C@@H](O)C[C@@]21C`, in experiment [1], the Potency result is “inactive”. Besides, the result in experiment [2] was inactive.
